Assay outcomes (PubChem BioAssay)
ALOX12 inh – inhibitors of human 12S-lipoxygenase ALOX12; P18054; purified 12hLO, xylenol orange hydroperoxide absorbance; Potency, µM (top dose mostly 108 µM), for the others: at the top dose activity change, negative = inhibition, most hits filed as inhibitors; 580,000 compounds, 1.1% hits; AID 1671190; note: % is set by controls: 0 for no effect and ±100 for the full control effect
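Purified human 12hLO at 150 nM in 25 mM Hepes, 0.01% Triton X-100, pH 7.0, preincubated 15 min at room temperature with compound. Reaction started with 40 uM arachidonic acid, 30 min at room temperature. Hydroperoxide measured by Fe-xylenol orange, 573/405 nm absorbance ratio.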
JMJD2A Tudor inh – JMJD2A Tudor domain (human) inhibition; O75164; 390,000 compounds, 4.4% hits; Potency, µM (titrated, usually from 114 µM), without a hit: at the highest dose activity change, negative = inhibition, hits mostly inhibitors; AlphaScreen JMJD2A-Tudor / H3K4me3 peptide binding; note: % is set by controls: 0 for no effect and ±100 for the full control effect; nearly all actives have a fitted effect of over 50% in size
G9a block – G9a (human) methyltransferase inhibition; G9a H3K9 monomethylation, AlphaScreen, 2 h; 350,000 compounds, 8.8% hits; Q96KQ7; Potency, µM (titrated, usually from 102 µM), inactives show top-dose activity, negative = inhibition, hits mostly inhibitors; AID 504332; note: % is set by controls: 0 for no effect and ±100 for the full control effect; nearly all actives have a fitted effect of over 75% in size
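Quantitative HTS format: methyltransferase activity on a biotin-tagged H3K9 peptide is measured by AlphaScreen, using a rabbit anti-monomethyl-H3K9 antibody with streptavidin donor and anti-IgG acceptor beads. Final levels are 20 nM enzyme, 500 nM peptide, 20 uM SAM; 2 h RT.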
Sfp inh – blocks B. subtilis Sfp PPTase activity; Potency, µM, without a hit: largest response in the series, negative = inhibition, usual class: inhibitors; Q9F4F7; 310,000 compounds, 3.5% hits; Biochemical Sfp PPTase activity, qHTS; AID 1490;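 note: the enzyme is Sfp with the accession as filed and its product quenches rhodamine fluorescence; 0% = enzyme reaction without inhibitor and -100% = no enzyme wells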
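After 15 min at room temperature with compound, 15 nM Sfp received 5 uM rhodamine-CoA plus 12.5 uM BHQ-2-ybbR (50 mM Hepes pH 7.6, 10 mM MgCl2). Rate came from the fluorescence difference over 30 min, ex 525/em 598 nm.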
HP1b chromo inh – HP1-beta chromodomain-methylated histone interaction inhibition; Potency, µM (highest dose often 114 µM), without a hit: at the top dose activity change, negative = inhibition, most hits filed as inhibitors; 390,000 compounds, 0.56% hits; AlphaScreen HP1-beta / biotin-H3K9me3 peptide binding; P83916; note: nearly all actives have a fitted effect of over 70% in size
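AlphaScreen: HP1-beta (50 nM) preformed 30 min with biotin-H3(1-18)K9me3 peptide (50 nM) in PBS pH 7.4, 0.01% Tween-20. Compound added for 30 min at RT, then streptavidin donor/nickel chelate acceptor beads (10 ug/mL) for 30 min.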
BAZ2B block – BAZ2B (human) inhibition. 360,000 compounds, 4.4% hits. AID 504333. AlphaScreen BAZ2B-H3K14Ac peptide displacement. Potency, µM (doses to about 114 µM), for the others: top-dose activity change, negative = inhibition, most hits filed as inhibitors; note: % is set by controls: 0 for no effect and ±100 for the full control effect; nearly all actives have a fitted effect of over 60% in size
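AlphaScreen displacement: compounds (up to 110uM) incubated 30 min at room temperature with a preformed 50 nM BAZ2B/50 nM biotinylated H3K14Ac peptide complex in PBS pH 7.4 with Tween-20. Donor and acceptor beads at 10 ug/mL final added, 20 min light-protected before reading.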
Starred values were filed as active, the others as inactive; u = inconclusive; x = no result given; ! = not active in a repeat; [ ] = dose if it differs, or a comment. An excerpt weighted towards active compounds, which were near 8.7% of everything screened. Calls come from the whole dose curve; as a rule, active = well fitted curve in the direction sought with a large enough effect; inconclusive = small, poorly fitted or top-dose-only effect, or another doubt; inactive = no such curve, though single readings can be large; an effect the other way counts as inactive or inconclusive. Potency is the fitted concentration of half-maximal effect.

SMILES	ALOX12 inh	JMJD2A Tudor inh	G9a block	Sfp inh	HP1b chromo inh	BAZ2B block
COc1ccc(NC(=S)N(CCCN2CCOCC2)Cc2cn(C)c3ccccc23)cc1OC	3%	-27%	50µM*	-16%	-3%	u
CCOCCCN1C(=O)C(O)=C(C(C)=O)C1c1cccs1 (stereo unspecified)	-7%	89µM*	x	x	12%	x
O=C(Nc1cccc(C(F)(F)F)c1)c1ccc2nc(-c3ccco3)c(-c3ccco3)nc2c1	-39%	20µM*	u	28µM*	-92%	50µM*
Cc1cccc(C)c1NC(=O)CS(=O)CC(=O)Nc1ccc(N2CCOCC2)cc1 (stereo unspecified)	17%	-3%	u	3%	3%	-1%
O=C(NC1CCCC1)c1cnn2c(C(F)(F)F)cc(-c3ccco3)nc12	u	-11%	u	2%	12%	-1%
COc1cc(/C=C2\C(=O)ON=C2c2ccccc2)cc(OC)c1OC	u	-22%	u	50µM*	21%	u
Nc1cc(N2CCN(C(=O)C3CCOCC3)CC(O)C2)ncn1 (stereo unspecified)	21%	x	x	x	x	x
O=C(NC1CC1)[C@@H]1C[C@H](Oc2cccnc2)CN1	14%	x	x	x	x	x
O=C(NC(=S)N1CCN(c2ccc(F)cc2)CC1)c1cccs1	0%	-32%	50µM*	2%	13%	u
Cc1cccc(N(C(=O)c2snc(C(N)=O)c2N)C(C(=O)NCc2ccccc2)c2ccncc2)c1 (stereo unspecified)	-25%	-22%	50µM*	15%	u	6%
O=C(NCc1csc(-c2ccccc2)n1)C1CCN(S(=O)(=O)c2ccc3c(c2)CCCC3)CC1	0%	x	x	x	x	x
Cc1ccc(N(C)S(=O)(=O)c2nnc(NC(=O)c3ccco3)s2)cc1	-14%	u	4µM*!	32%	53%	u
Cc1ccc(NC(=O)CSc2n[nH]c(-c3ccncc3)n2)c(C)c1	0%	-4%	7%[59 µM]	8%	24%	6%
CCCCCCN1N=C(C)C(C(=O)c2ccc(Cl)cc2)C1=O (stereo unspecified)	u	u	2%[59 µM]	20%	3%	-12%
CSc1ccc(C(c2c(C)[nH][nH]c2=O)c2c(C)[nH][nH]c2=O)cc1	u	-36%	x	-5%	14%	-5%
Cc1cc(C)cc(C2(CNC(=O)C3NCCc4[nH]cnc43)CCCC2)c1 (stereo unspecified)	89%	x	x	x	x	x
COc1ccc(CN2CCN(C(=O)c3ccco3)CC2)cc1OC	u	-20%[11.4 µM]	10µM*	-25%	25µM*	40µM*
Nc1ccc2c(c1)Cc1cc(N)c(Br)cc1-2	-22%	50µM*	x	x	u	x
COC(=O)c1cc2sc(Cl)cc2n1Cc1cc(C)ccc1C	-7%	79%	74%[59 µM]	x	115%	66%
c1ccc(-c2ccccc2OCCOCCN2CCNCC2)cc1	-15%	-2%	x	20µM*	-7%	22µM*
COc1ccc(-c2nnc3ccc(SCC(=O)NCC4CCCO4)nn23)cc1 (stereo unspecified)	x	-12%	9%[59 µM]	18%	28%	9%
Cc1ccc(Cn2ncc3c2NC(=O)CC32C(=O)N(C)c3c(Cl)cccc32)cc1 (stereo unspecified)	-2%	x	x	x	x	x
CCCNc1nc(-c2ccc(S(=O)(=O)N3CCCCCC3)cc2)cs1	32µM*	x	x	x	x	x
CC(C)CC(NC(=O)C1CCCCC1)C(=O)NC(C)c1ccccc1 (stereo unspecified)	7%	-14%	-32%	3%	11%	-12%
Cc1nc2cc(NCc3nc4ccccc4n3Cc3ccccc3)ccc2n1C	4%	u	-30%[12.7 µM]	u	u	45µM*
Cc1cc(C)cc(N(CC(=O)NC(C(C)C)C(C)C)S(=O)(=O)c2ccccc2)c1	-14%	x	x	x	x	x
CCN(CC)c1ccc(/C=N/n2c(-c3ccccc3Br)n[nH]c2=S)cc1	u	u	2.8µM*	u	u	u
O=[N+]([O-])c1cccc(Cl)c1CSc1ccccn1	u	-5%	45µM*	-13%	50%	u
Cc1c(Cc2ccccc2)c(=O)oc2cc(OCc3nn[nH]n3)ccc12	0%	10%	u	79µM*	38%	7%
